# Data from PubChem BioAssay.
# Active and inactive are the calls of the source.
# Legend:
# [1] = tested on: Human papillomavirus type 1a protein E7 (residues 44-93); experiment: small molecules binding HPV E7 44-93 – biochemical, small-molecule microarray, residues 44-93, 635 nm fluorescence, primary screen (AID 1108); conditions: fluorescence 635 nm, higher = more signal;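 note: E7 fragment applied at 1 µg/mL in TBST for 1 h at 4 C; score combines spot fluorescence with its signal to noise ratio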
# [2] = hepatitis C replication reporter changes, two-sided – Huh7 cells, luciferase reporter, HCV replication inhibitor project, primary screen (AID 1109); conditions: Huh7 HCV replicon luciferase reporter, 48 h; higher = more signal;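 note: huh7 hepatoma cells harbouring a luciferase neomycin HCV replicon reporter; luciferase luminescence as measure of HCV replicon replication; test concentration not given here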
# [3] = biological target: Left-right determination factor 2 (Homo sapiens) (UniProt O00292); experiment: small molecules binding LEFTY2 protein – biochemical, small-molecule microarray, 635 nm fluorescence scan, primary screen (AID 1110); conditions: higher = more signal
# Chain of Left-right determination factor 2 (Homo sapiens) (O00292 whole entry, looked up): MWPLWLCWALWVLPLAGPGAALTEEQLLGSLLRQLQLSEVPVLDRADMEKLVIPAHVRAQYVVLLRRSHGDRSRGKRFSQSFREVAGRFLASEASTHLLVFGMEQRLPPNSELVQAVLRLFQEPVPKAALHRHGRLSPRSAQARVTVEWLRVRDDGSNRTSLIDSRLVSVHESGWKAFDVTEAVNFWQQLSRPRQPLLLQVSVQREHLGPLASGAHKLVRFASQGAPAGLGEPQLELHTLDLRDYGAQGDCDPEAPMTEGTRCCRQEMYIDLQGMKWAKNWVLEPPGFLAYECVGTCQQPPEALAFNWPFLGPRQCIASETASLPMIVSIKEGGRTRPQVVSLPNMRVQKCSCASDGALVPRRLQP
# [4] = biological target: Calmodulin-1 (Homo sapiens) (UniProt P0DP23); experiment: small molecules binding calmodulin-1 with EGTA – biochemical, small-molecule microarray, Cy5-labelled CALM1, profiling panel (AID 1111); conditions: Cy5-CALM1 binding fluorescence, higher = more signal;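 note: labelled calmodulin applied in Tris saline Tween buffer holding calcium plus EGTA and DTT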
# [5] = biological target: Calmodulin-1 (Homo sapiens) (UniProt P0DP23); experiment: small molecules binding Ca-loaded calmodulin-1 – biochemical, small-molecule microarray, Cy5-labelled CALM1, plus calcium, artefact control for SMM control-protein annotation, profiling panel (AID 1112); conditions: Cy5-CALM1 binding fluorescence, higher = more signal;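 note: score merges spot fluorescence with signal to noise from triplicate slides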
# [6] = probe aWnt5a binding to arrayed compounds – biochemical, biotinylated probe, 635/667 nm fluorescence, primary screen (AID 1113); conditions: small-molecule microarray, higher = more signal;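 note: score merges 667 nm fluorescence intensity with signal-to-noise per printed feature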
# [7] = probe aShh binding to arrayed compounds – biochemical, biotinylated probe, 635/667 nm fluorescence, primary screen (AID 1114); conditions: small-molecule microarray, higher = more signal;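 note: probe is biotin-labelled aShh protein from a stem cell growth factor screen; measures binding of labelled protein to compounds printed on the slide; score merges feature fluorescence at 667 nm with signal-to-noise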
# [8] = probe aNog binding to arrayed compounds – biochemical, biotinylated probe, 635/667 nm fluorescence, primary screen (AID 1115); conditions: small-molecule microarray, higher = more signal;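 note: probe is biotinylated aNog protein used at 0.15 µg/mL for 1 h at 4 C; z-score combines 667 nm fluorescence of each spot with its signal to noise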
# [9] = biological target: Torsin-1A-interacting protein 1 (Homo sapiens) (UniProt Q5JTV8); experiment: compound microarray binding of lysate hLAP1 – cell lysate, small-molecule microarray, COS7 lysate, 635/667 nm fluorescence, primary screen (AID 1116); conditions: 635 nm fluorescence, higher = more signal
# Chain of Torsin-1A-interacting protein 1 (Homo sapiens) (Q5JTV8 whole entry, looked up): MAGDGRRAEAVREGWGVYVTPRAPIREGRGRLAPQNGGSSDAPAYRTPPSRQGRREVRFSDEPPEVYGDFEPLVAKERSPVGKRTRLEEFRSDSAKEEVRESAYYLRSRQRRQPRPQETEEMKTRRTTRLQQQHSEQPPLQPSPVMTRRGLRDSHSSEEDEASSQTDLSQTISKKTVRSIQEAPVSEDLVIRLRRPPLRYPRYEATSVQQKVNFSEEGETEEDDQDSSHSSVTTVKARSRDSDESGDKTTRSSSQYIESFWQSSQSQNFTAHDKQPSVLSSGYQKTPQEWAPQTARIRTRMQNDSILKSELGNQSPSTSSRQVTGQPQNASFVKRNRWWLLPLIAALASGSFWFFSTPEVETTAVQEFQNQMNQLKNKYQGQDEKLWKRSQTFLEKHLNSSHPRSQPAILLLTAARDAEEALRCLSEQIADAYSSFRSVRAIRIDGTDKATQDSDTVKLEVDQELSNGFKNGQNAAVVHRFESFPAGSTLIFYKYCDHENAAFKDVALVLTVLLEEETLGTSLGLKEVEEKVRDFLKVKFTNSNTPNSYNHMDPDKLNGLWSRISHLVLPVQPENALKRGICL
# [10] = biological target: Alpha-bungarotoxin (Bungarus multicinctus) (UniProt P60615); experiment: compounds binding labelled alpha-BTX control protein – biochemical, small-molecule microarray, Alexa647 label, 635/667 nm fluorescence, artefact control for SMM control protein annotation, profiling panel (AID 1117); conditions: alpha-BTX-A647 binding fluorescence, higher = more signal
# Chain of Alpha-bungarotoxin (Bungarus multicinctus) (P60615 whole entry, looked up): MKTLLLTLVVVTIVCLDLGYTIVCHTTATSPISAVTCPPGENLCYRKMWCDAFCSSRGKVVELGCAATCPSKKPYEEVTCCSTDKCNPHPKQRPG
# [11] = biological target: Albumin (Bos taurus) (UniProt P02769); experiment: compounds binding labelled BSA control protein – biochemical, small-molecule microarray, Alexa647 label, 635/667 nm fluorescence, artefact control for SMM control protein annotation, profiling panel (AID 1118); conditions: BSA-A647 binding, fluorescence 635 nm, higher = more signal;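 note: score merges 667 nm emission intensity and signal-to-noise per printed compound spot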
# Chain of Albumin (Bos taurus) (P02769 whole entry, looked up): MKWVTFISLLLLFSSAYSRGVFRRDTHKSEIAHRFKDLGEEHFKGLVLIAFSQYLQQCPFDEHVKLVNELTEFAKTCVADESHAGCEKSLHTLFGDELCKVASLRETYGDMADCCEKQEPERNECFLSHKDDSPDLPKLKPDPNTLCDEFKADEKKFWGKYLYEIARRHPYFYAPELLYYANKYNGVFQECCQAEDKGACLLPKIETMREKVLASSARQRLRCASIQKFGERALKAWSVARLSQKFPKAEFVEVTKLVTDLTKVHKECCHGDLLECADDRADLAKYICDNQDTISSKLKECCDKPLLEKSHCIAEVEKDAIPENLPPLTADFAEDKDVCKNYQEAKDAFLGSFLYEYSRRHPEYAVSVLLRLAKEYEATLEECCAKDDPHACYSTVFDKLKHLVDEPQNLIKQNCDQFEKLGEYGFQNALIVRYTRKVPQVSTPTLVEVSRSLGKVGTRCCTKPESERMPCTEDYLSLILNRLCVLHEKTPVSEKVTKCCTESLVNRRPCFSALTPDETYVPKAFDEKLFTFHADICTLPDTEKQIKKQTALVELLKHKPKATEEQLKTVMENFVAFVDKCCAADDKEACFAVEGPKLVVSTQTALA
# [12] = probe aXIP binding to arrayed compounds – biochemical, NeuroSMM set, 635/667 nm fluorescence, primary screen (AID 1119); conditions: small-molecule microarray, higher = more signal, called active from +8 up or from −8 down;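 note: probe is the protein aXip251-270 applied at 1 µg/mL to compound-printed slides; binding of probe to printed compounds measured as 667 nm fluorescence plus signal to noise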
# [13] = probe aNOTCH3 binding on compound microarray – biochemical, small-molecule microarray, 635/667 nm fluorescence, primary screen (AID 1120); conditions: higher = more signal;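 note: probe is a biotin-tagged antibody raised against NOTCH3 rather than NOTCH3 protein; score merges spot fluorescence near 667 nm with spot signal to noise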
# [14] = probe aNOTCH2 binding on compound microarray – biochemical, small-molecule microarray, 635/667 nm fluorescence, primary screen (AID 1121); conditions: higher = more signal;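 note: score merges feature fluorescence read at 667 nm with its signal to noise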
# [15] = biological target: Carbonic anhydrase 2 (Homo sapiens) (UniProt P00918); experiment: compounds binding carbonic anhydrase 2 – biochemical, small-molecule microarray, Alexa647-labelled CAII, profiling panel (AID 1122); conditions: CAII-A647 binding fluorescence, higher = more signal
# [16] = COS7 lysate on small-molecule microarray, probe aHis, 635 nm (AID 1123); conditions: COS7 cell lysate, fluorescence, higher = more signal;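 note: z-score combines 667nm fluorescence intensity with signal-to-noise per printed compound spot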
# [17] = probe aLAP1 signal on lysate-treated microarray – cell lysate, small-molecule microarray, COS7 lysate, primary screen (AID 1124); conditions: probe aLAP1, fluorescence, higher = more signal;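 note: lysate comes from COS7 cells expressing LAP1 and is applied at 0.3 µg/mL; score merges spot fluorescence near 667 nm with signal-to-noise over triplicate slides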
# [18] = tested on: Sam68 (KHDRBS1); experiment: compounds binding KHDRBS1 protein – biochemical, small-molecule microarray, 635 nm fluorescence, primary screen (AID 1125); conditions: higher = more signal;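 note: score merges 667 nm channel intensity with signal to noise over triplicate slides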
# [19] = tested on: Chordin-like protein 2 (CHRDL2); experiment: compounds binding chordin-like 2 – biochemical, small-molecule microarray, 635 nm fluorescence, primary screen (AID 1126); conditions: fluorescence 635 nm, higher = more signal;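 note: printed compound slides probed with Chrdl2 protein at 4 µg/mL for 1 h at 4 C; score merges 667 nm emission intensity with signal to noise over three replicate slides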
# [20] = biological target: Concanavalin-A (Canavalia ensiformis) (UniProt P02866); experiment: compounds binding concanavalin A lectin – biochemical, small-molecule microarray, Alexa647 label, 635 nm, artefact control for SMM control protein annotation, primary screen (AID 1127); conditions: ConA-A647 binding fluorescence, higher = more signal;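 note: z combines 667 nm emission intensity with signal-to-noise across three replicate slides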
# Chain of Concanavalin-A (Canavalia ensiformis) (P02866 whole entry, looked up): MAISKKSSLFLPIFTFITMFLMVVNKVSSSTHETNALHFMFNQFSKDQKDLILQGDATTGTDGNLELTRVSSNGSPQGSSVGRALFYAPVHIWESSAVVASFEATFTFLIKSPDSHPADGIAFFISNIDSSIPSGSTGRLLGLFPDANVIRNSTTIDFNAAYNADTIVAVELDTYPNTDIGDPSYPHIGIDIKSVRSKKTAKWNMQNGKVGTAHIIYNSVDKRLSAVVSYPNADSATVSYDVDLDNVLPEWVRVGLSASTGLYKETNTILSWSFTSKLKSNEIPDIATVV
Structure (SMILES),composite z-score [1],z-score [2],composite z-score [3],composite z-score [4],composite z-score [5],composite z-score [6],composite z-score [7],composite z-score [8],composite z-score [9],composite z-score [10],composite z-score [11],composite Z-score [12],composite z-score [13],composite z-score [14],composite z-score [15],composite z-score [16],composite z-score [17],composite z-score [18],composite z-score [19],composite z-score [20]
CO[C@H]1O[C@H](CO)[C@@H](OC(=O)c2ccc(Br)cc2)[C@@H]2OC(=O)[C@H](Cc3ccccc3)C/C=C/C[C@@H](Cc3ccccc3)C(=O)O[C@@H]12,0.79,-3.01,0.109,0.575,-0.662,-0.275,-0.23,-0.542,0.706,0.142,0.776,0.726 (inactive),0.0971,-0.15,0.704,0.186,1.07,-0.148,0.136,0.599
COCCOC(=O)N1C(=O)[C@@]2(c3cc(C#CCC(C(=O)OC)C(=O)OC)ccc31)[C@H](c1ccc(O)cc1)N1[C@H](c3ccccc3)[C@H](c3ccccc3)OC(=O)[C@H]1[C@@H]2C(=O)NC[C@H](O)c1ccccc1,1.33,-0.496,0.485,1.91,0.67,-0.0172,-0.147,-0.346,1.06,0.353,0.781,0.7 (inactive),-0.196,-0.14,0.63,2.2,0.588,0.296,-0.282,1.07
CN(C)C(=O)[C@@]1(Cc2ccccc2N=[N+]=[N-])N=C(c2ccc(OCCCO)cc2)O[C@H]1c1ccccc1,0.0896,-2.52,0.123,2.4,1.09,0.103,-0.0022,-0.743,1.32,2.17,0.897,2.37 (inactive),0.484,0.369,0.681,2.76,1.13,1.31,-0.699,1.18
CC(C)(C)OC(=O)CC[C@]12N=C(c3ccc(OCCCO)cc3)O[C@H]1c1ccccc1N(Cc1ccccc1)C2=O,0.552,-2.09,0.27,0.42,0.348,-0.0765,-0.0969,0.963,1.36,1.28,0.0468,2.86 (inactive),0.0525,-0.0456,0.557,2.39,0.504,1.3,0.581,0.995
CN1C(=O)C2C=CC(C(O)c3ccc(F)cc3)N(NC(=O)OC(C)(C)C)C2C1=O (stereo not given),1.36,-0.428,-0.205,0.989,0.469,-0.109,0.265,1.12,-0.102,0.613,0.854,0.134 (inactive),0.0155,-0.0317,0.695,2.48,0.215,1.03,-1.3,0.923
COCCOC(=O)N1C(=O)[C@@]2(c3cc(C#CCNC(N)=O)ccc31)[C@H](c1ccc(O)cc1)N1[C@H](c3ccccc3)[C@H](c3ccccc3)OC(=O)[C@H]1[C@@H]2C(N)=O,-0.8,-0.101,-2.24,-0.747,0.502,-0.377,-0.378,-0.0585,-0.448,-2.27,-0.864,-1.03 (inactive),-0.443,-0.198,-0.394,-0.157,-0.38,-0.344,-1.52,-1.03
COc1ccc(C(O)C2C=CC3C(=O)N(c4ccccc4)C(=O)C3N2Nc2ccc(C(C)C)cc2)c2ccccc12 (stereo not given),1.39,-0.716,-0.146,1.17,0.922,0.0068,0.232,-0.229,0.865,2.55,0.916,0.0396 (inactive),0.378,0.186,0.725,2.84,0.284,1.31,-0.118,1.12
COCCOC(=O)N1C(=O)[C@@]2(c3cc(C#CCNC(N)=O)ccc31)[C@H](c1ccc(O)cc1)N1[C@H](c3ccccc3)[C@H](c3ccccc3)OC(=O)[C@H]1[C@@H]2C(=O)N1CCN(c2ncccn2)CC1,0.855,-1.3,0.315,2.03,0.762,-0.219,1.78,-0.48,1.82,1.52,0.678,0.529 (inactive),0.344,-0.175,0.506,2.41,0.566,1.27,0.279,1.1
CC(C)CCC[C@@H](C)[C@H]1CC[C@@]2(C)C3=C(CC[C@]12C)[C@@]1(C)CC[C@H](OC(=O)c2ccccc2)C(C)(C)C1CC3 (stereo not given in full),0.359,-0.313,0.593,-0.0989,-0.647,-0.124,-0.414,-0.0252,-0.251,0.261,0.181,0.115 (inactive),-0.0074,-0.181,-0.103,0.275,-0.0606,0.248,0.418,0.115
COCCOC(=O)N1C(=O)[C@@]2(c3cc(C#CCCO)ccc31)[C@H](c1ccccc1OCCO)N1[C@H](c3ccccc3)[C@H](c3ccccc3)OC(=O)[C@H]1[C@@H]2C(=O)N1CCCCCCC1,1.4,-2.25,0.994,2.58,1.09,0.495,1.94,2.8,3.04,2.2,0.86,0.358 (inactive),1.39,0.333,0.761,3.2,0.796,1.29,1.05,1.11
